Source: PubChem BioAssay
Activity calls are given as the source filed them.

assay: resazurin metabolic signal in A549 cells – cell-based, resazurin fluorescence, 24 h, PK04 Diversity Set, profiling panel (AID 1171); settings: A549 viability, higher = more signal, called active from +8 up or from −8 down; note: test concentration not given here

**Q.** Which z-score does the source give for `COCCOC(=O)N1C(=O)[C@@]2(c3cc(C#Cc4ccc(OC)cc4)ccc31)[C@H](C(N)=O)[C@H]1C(=O)O[C@H](c3ccccc3)[C@H](c3ccccc3)N1[C@@H]2c1ccccc1OCCO` here?
**A.** The z-score was -1.85 (inactive).

**Q.** With `C=CCN1C(=O)[C@@]2(O[C@@H](CCO)[C@H]([Si](C)(C)c3ccc(OC)cc3)[C@H]2C)c2cc(NC(=O)c3ccc(OC)cc3)ccc21` as the compound, how does the z-score read?
**A.** Its z-score is -2.27 (inactive).

**Q.** For `COC(=O)[C@@]1(Cc2ccc(F)cc2)[C@@H]2[C@@H](CC(=O)[C@H]2CC(=O)C(=O)N(C)C)CN1C(=O)c1ccccc1`, which z-score is on record?
**A.** The z-score was -2 (inactive).

**Q.** For `O=C1C2C=CC(C(O)c3ccc(F)cc3)N(Nc3ccccc3F)C2C(=O)N1c1ccccc1` (stereo not given), which z-score is on record?
**A.** The z-score was 0.0853 (inactive).

**Q.** For `C=CCN(Cc1ccccc1)C(=O)C(c1cccs1)N(CCOCCO)C(=O)/C=C\C(=O)O` (stereo not given), which z-score is on record?
**A.** Its z-score is -0.221 (inactive).

**Q.** For `C=C(CCCC)/C(=C/C[C@@H](OC(C)=O)c1ccccc1OCCO)c1cnc2ccccc2c1`, which z-score is on record?
**A.** The z-score was -1.21 (inactive).

**Q.** For `COc1cc2c(cc1OC)CN(C(=O)[C@@H]1[C@H]3C(=O)O[C@H](c4ccccc4)[C@H](c4ccccc4)N3[C@H](c3ccc(O)cc3)[C@@]13C(=O)Nc1ccc(C#CC4(O)CCCCCC4)cc13)CC2`, which z-score is on record?
**A.** Its z-score is 1.05 (inactive).

**Q.** For `COCCOC(=O)N1C(=O)[C@@]2(c3cc(C#Cc4ccc(OC)cc4)ccc31)[C@H](c1ccc(O)cc1)N1[C@H](c3ccccc3)[C@H](c3ccccc3)OC(=O)[C@H]1[C@@H]2C(=O)NC[C@H](O)c1ccccc1`, which z-score is on record?
**A.** Its z-score is 0.123 (inactive).

**Q.** For `COCCOC(=O)N1C(=O)[C@@]2(c3cc(C#CC4=CCCCC4)ccc31)[C@H](C(=O)Nc1nc3ccccc3s1)[C@H]1C(=O)O[C@H](c3ccccc3)[C@H](c3ccccc3)N1[C@@H]2c1ccccc1OCCO`, which z-score is on record?
**A.** Its z-score is 0.163 (inactive).

**Q.** For `CN(C)C(=O)[C@]1(Cc2ccccc2CN=[N+]=[N-])N=C(c2ccc(OCCCO)cc2)O[C@@H]1c1ccccc1CN=[N+]=[N-]`, which z-score is on record?
**A.** Its z-score is 0.113 (inactive).

**Q.** With `COc1ccc([C@H]2OC[C@@H]3CC4(CC=CC4)C(=O)N32)cc1` as the compound, how does the z-score read?
**A.** Its z-score is -0.312 (inactive).

**Q.** Which z-score does the source give for `CCCC[C@@H]1C[C@H]1[C@@H](NC(=O)c1ccco1)c1ccc(C(=O)OC)cc1` here?
**A.** The z-score was -0.136 (inactive).

**Q.** For `O=C1C[C@]2(c3ccc([N+](=O)[O-])cc3)C(=O)N(CCN3CCOCC3)c3cc(CO)ccc3[C@H]2N1C1CCCCC1`, which z-score is on record?
**A.** The z-score was -1.17 (inactive).

**Q.** Which z-score does the source give for `O=C(O)[C@@]1(CCS(=O)(=O)c2ccccc2)COC(c2ccc(OCCCO)cc2)=N1` here?
**A.** The z-score was 0.221 (inactive).

**Q.** For `COc1ccc(C(O)C2C=CC3C(=O)N(c4ccccc4)C(=O)C3N2Nc2ccccc2F)cc1OCc1ccccc1` (stereo not given), which z-score is on record?
**A.** The z-score was -0.179 (inactive).

**Q.** Which z-score does the source give for `CC(=O)NCCCC[C@@H]1NC(=O)[C@@H]2C[C@H](C(=O)NCCCCN(C)C)[C@H](c3cccc(OCCO)c3)N2C1=O` here?
**A.** The z-score was 0.604 (inactive).

**Q.** For `O=C1NC(=O)C2C1C=CC(C(O)C(c1ccccc1)c1ccccc1)N2Nc1ccc(Cl)cc1Cl` (stereo not given), which z-score is on record?
**A.** Its z-score is -1.18 (inactive).

**Q.** Which z-score does the source give for `COC(=O)C(CC#Cc1ccc2c(c1)[C@]1(C(=O)N2)[C@H](c2ccc(O)cc2)N2[C@H](c3ccccc3)[C@H](c3ccccc3)OC(=O)[C@H]2[C@@H]1C(=O)Nc1nc2ccccc2s1)C(=O)OC` here?
**A.** The z-score was -0.351 (inactive).

**Q.** Which z-score does the source give for `C=CCOC(=O)[C@H]1[C@@H]2C(=O)O[C@@H](c3ccccc3)[C@@H](c3ccccc3)N2[C@@H](c2ccc(OCCOC(=O)[C@@H]3C[C@@H]4C(=O)N5CCC[C@H]5C(=O)N4[C@@H]3c3cccc(OCCO)c3)cc2)[C@]12C(=O)Nc1ccccc12` here?
**A.** Its z-score is -1.65 (inactive).

**Q.** For `COc1cc(CO)cc(I)c1O[C@H]1C=C(C(=O)NCCO)C[C@@H](N(CCN2CCOCC2)C(=O)C2CCOC2)[C@@H]1O` (stereo not given in full), which z-score is on record?
**A.** The z-score was -0.435 (inactive).

**Q.** For `C=CCOC(=O)[C@@H]1[C@H]2C(=O)O[C@H](c3ccccc3)[C@H](c3ccccc3)N2[C@H](c2ccc(OCCOC(=O)[C@@H]3C[C@@H]4C(=O)N[C@@H](Cc5ccccc5)C(=O)N4[C@@H]3c3ccc(O)cc3)cc2)[C@@]12C(=O)Nc1ccc(I)cc12`, which z-score is on record?
**A.** The z-score was 0.128 (inactive).

**Q.** Which z-score does the source give for `C=CCNC(=O)[C@H]1[C@@H]2C(=O)O[C@@H](c3ccccc3)[C@@H](c3ccccc3)N2[C@@H](c2ccccc2OCCO)[C@]12C(=O)Nc1ccc(C#CC3=CCCCC3)cc12` here?
**A.** Its z-score is -1.27 (inactive).

**Q.** With `Cc1ccc(S[C@]2(C(=O)NCCN3CCOCC3)CC(=O)N(Cc3ccccc3Cl)[C@@H]2c2ccc(CO)cc2)cc1` as the compound, how does the z-score read?
**A.** Its z-score is 1.05 (inactive).

**Q.** With `COC(=O)[C@@]1(Cc2ccc(OC)cc2)[C@H]2c3cc(C(=O)N4CCCC4)n(Cc4ccccc4)c3C[C@H]2CN1C(=O)c1ccccc1` as the compound, how does the z-score read?
**A.** The z-score was -2.5 (inactive).

**Q.** With `CC(C)C(=C=CC[C@@H](O)c1ccccc1OCCO)CCO` as the compound, how does the z-score read?
**A.** Its z-score is 0.215 (inactive).

**Q.** Which z-score does the source give for `CC(C)c1ccc(NN2C(C(O)C(c3ccccc3)c3ccccc3)C=CC3C(=O)N(c4ccccc4)C(=O)C32)cc1` (stereo not given) here?
**A.** The z-score was -2.05 (inactive).

**Q.** With `CCN(CC)c1ccc(N2CC=CC34O[C@@H]5/C=C\CCCOC(=O)C5[C@H]3C(=O)N(CCO)[C@@H]4C2=O)cc1` (stereo not given in full) as the compound, how does the z-score read?
**A.** Its z-score is -1.8 (inactive).

**Q.** With `COCCCNC(=O)C1N=C(c2ccc(OCCCO)cc2)N(c2ccccc2)O1` (stereo not given) as the compound, how does the z-score read?
**A.** The z-score was 0.938 (inactive).

**Q.** Which z-score does the source give for `COc1ccc([Si](C)(C)[C@H]2[C@H](CCO)O[C@@]3(C(=O)N(C)c4c(Br)cc(C)cc43)[C@@H]2C)cc1` here?
**A.** Its z-score is -6.97 (inactive).

**Q.** With `COC(=O)[C@@]1(Cc2ccccc2)[C@H]2c3cc(C(=O)N4CCCC4)n(CC4CC4)c3C[C@H]2CN1C(=O)c1ccccc1` as the compound, how does the z-score read?
**A.** The z-score was -1.51 (inactive).

**Q.** For `O=C1O[C@H](c2ccccc2)[C@H](c2ccccc2)N2[C@H]1[C@@H](C(=O)Nc1nc3ccccc3s1)[C@]1(C(=O)Nc3ccc(C#CC4(O)CCCCCC4)cc31)[C@H]2c1ccc(OCCO)cc1`, which z-score is on record?
**A.** Its z-score is 0.634 (inactive).

**Q.** Which z-score does the source give for `COC(=O)[C@@]1(Cc2ccc(F)cc2)[C@H]2c3cc(C(=O)N4CCCC4)n(Cc4cc(C)n(C)n4)c3C[C@H]2CN1C(=O)c1ccccc1` here?
**A.** Its z-score is -0.156 (inactive).

**Q.** Which z-score does the source give for `CC(C)(C)OC(=O)CC[C@@]12N=C(c3ccc(OCCCO)cc3)O[C@@H]1c1ccccc1N(CCS(=O)(=O)c1ccccc1)C2=O` here?
**A.** The z-score was -1.91 (inactive).

**Q.** For `CC(C)(C)OC(=O)CC[C@]1(C(=O)NCC(O)CO)COC(c2ccc(OCCCO)cc2)=N1` (stereo not given in full), which z-score is on record?
**A.** The z-score was 0.706 (inactive).

**Q.** Which z-score does the source give for `C=CC[C@@]1(C(N)=O)N=C(c2ccc(OCCCO)cc2)O[C@@H]1c1ccccc1CN=[N+]=[N-]` here?
**A.** The z-score was -0.29 (inactive).
